Test systems include HCT-15 colon; HT29 colon; SNB-75 CNS; SNB-19 CNS; U251 CNS; PC-3 prostate; SK-MEL-5 melanoma; UACC-62 melanoma; LOX IMVI melanoma; SK-MEL-28 melanoma; EKVX NSCLC; SN12C renal; UO-31 renal; TK-10 renal; ACHN renal; CAKI-1 renal; A498 renal; CCRF-CEM leukemia; MOLT-4 leukemia; SK-MEL-2 melanoma.
Holding throughout (test): NCI-60 one-dose screen, 48 h (100 = growth as untreated, 0 = no growth, -100 = all killed)
What all share (settings): 10 µM unless noted

SMILES strings stand for the structures. Compounds without any hit were thinned out: in the full panel of roughly 83,000, 20% have a hit.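 Note: values are percent growth. 100 is the growth of untreated cells, values between 100 and 0 indicate rising inhibition; between -100 and 0 indicates cell death.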 A number with no mark means an inactive call. Activity calls are given as the source filed them. The calls were made as follows: active = growth percent below 10; inactive = the rest.

Consider `O=C1c2ccccc2C(=O)c2c(NCCN=Cc3ccccc3O)cccc21`, for which the growth in the test with HCT-15 colon is 40.7%; in the test with HT29 colon it was 32.4%; with SNB-75 CNS, 68.4%; in the test on SNB-19 CNS it was 65.3%; in the test on U251 CNS it was 60.5%; in the test with PC-3 prostate, 66.7%. In addition, the growth was 61.9% in the test on SK-MEL-5 melanoma; 62.8% with UACC-62 melanoma; 21.3% in the test with LOX IMVI melanoma; 91.7% with SK-MEL-28 melanoma; 56% in the test with EKVX NSCLC; 50.3% in the test with SN12C renal. The growth with UO-31 renal is 39.3%; in the test with TK-10 renal, 68.5%; in the test on ACHN renal it was 30.9%; in the test on CAKI-1 renal it was -10.3% (active); in the test with A498 renal, 35.1%; in the test with CCRF-CEM leukemia, 59%. Also, the growth in the test on MOLT-4 leukemia was -16.4% (active).
On to `COc1cc(/C=N/NC(=O)c2ccccc2Nc2cccc(C(F)(F)F)c2)ccc1O`, for which the growth with HCT-15 colon is 86.1%; with HT29 colon, 113%; in the test on SNB-75 CNS it was 107%; in the test with SNB-19 CNS it was 84.2%; in the test with U251 CNS, 87.8%; in the test with PC-3 prostate, 80.9%. Besides, the growth in the test with SK-MEL-5 melanoma is 58.8%; in the test with UACC-62 melanoma, 78.7%; with LOX IMVI melanoma, 76.3%; in the test on SK-MEL-28 melanoma it was 104%; with EKVX NSCLC, 79.5%; in the test with SN12C renal, 96.5%. The growth is 74.8% in the test with UO-31 renal; 126% with TK-10 renal; 103% in the test with ACHN renal; 116% in the test on CAKI-1 renal; 76.9% in the test on A498 renal; -41.6% (active) with CCRF-CEM leukemia. Further, the growth in the test on MOLT-4 leukemia is -76.2% (active).
For `CN(C)CCCn1c2c(c3ccc(-c4ccn[nH]4)cc3c1=O)C(=O)c1ccccc1-2`, the growth with HCT-15 colon was 10.9%; in the test with HT29 colon, 15.5%; in the test with SNB-75 CNS it was 53.1%; with SNB-19 CNS it was 22.7%; in the test on U251 CNS, 16.9%; with PC-3 prostate, 52.3%. Moreover, the growth in the test on SK-MEL-5 melanoma is 31.5%; in the test on UACC-62 melanoma it was 50.3%; with LOX IMVI melanoma it was 15%; with SK-MEL-28 melanoma it was 89.8%; with EKVX NSCLC, 34.2%; in the test with SN12C renal, 5.41% (active). For the same compound, the growth with UO-31 renal is 25.5%; in the test with TK-10 renal, 54.4%; in the test with ACHN renal, -28.9% (active); in the test on A498 renal, 52.4%; in the test with CCRF-CEM leukemia, 0.484% (active); in the test with MOLT-4 leukemia, -0.72% (active).
As for `O=C(Nc1ccc2cc3ccc(NC(=O)NC4CCCCC4)cc3nc2c1)NC1CCCCC1`, the growth in the test on HCT-15 colon is 111%; in the test with HT29 colon, 82.7%; in the test on SNB-75 CNS it was 58.6%; with SNB-19 CNS, 78.9%; in the test on U251 CNS it was 56.2%; in the test with PC-3 prostate it was 83.7%. For the same compound, the growth in the test on SK-MEL-5 melanoma was 107%; with UACC-62 melanoma it was 87.8%; in the test on LOX IMVI melanoma, 63%; with SK-MEL-28 melanoma, 79%; with SK-MEL-2 melanoma it was 97.3%; in the test on UO-31 renal it was 89.1%. Besides, the growth in the test with TK-10 renal is 100%; in the test on ACHN renal, 100%; in the test on CAKI-1 renal, 93.3%; in the test on CCRF-CEM leukemia it was 25.1%.
As for `Fc1ccc(C2CC(c3cccc(Nc4ccncc4)c3)=NN2c2ccccc2)cc1` (stereo not given), the growth was 2.73% (active) with HCT-15 colon; 0.645% (active) in the test with HT29 colon; 68.2% in the test with SNB-75 CNS; 79% with SNB-19 CNS; 18.9% in the test on U251 CNS; 40.6% with PC-3 prostate. Moreover, the growth with SK-MEL-5 melanoma was 76.4%; in the test with UACC-62 melanoma it was 88.8%; in the test with LOX IMVI melanoma, 29.8%; with SK-MEL-28 melanoma it was -57% (active); in the test on SK-MEL-2 melanoma, 90.2%; with SN12C renal it was 75.8%. In addition, the growth with UO-31 renal was 62.8%; with ACHN renal, 75.3%; with CAKI-1 renal it was 48.1%; in the test with A498 renal, 85.2%; with CCRF-CEM leukemia, 32.4%; in the test with MOLT-4 leukemia it was 5.35% (active).
`COc1cccc(/C=C2\COc3ccc(-c4ccccc4)cc3C2=O)c1`: the growth with HCT-15 colon was -36.9% (active); with HT29 colon, 12.9%; in the test on SNB-75 CNS, 10.9%; in the test on SNB-19 CNS it was 64.7%; in the test with U251 CNS, -56.1% (active); with PC-3 prostate, 19.4%. Also, the growth with SK-MEL-5 melanoma is 24%; in the test with UACC-62 melanoma it was 38%; with LOX IMVI melanoma it was -85.5% (active); with SK-MEL-28 melanoma, -36.5% (active); with EKVX NSCLC, 99.9%; in the test on SN12C renal, 31.4%. Besides, the growth was -38.1% (active) in the test with UO-31 renal; -5.26% (active) in the test on TK-10 renal; 46.8% in the test on ACHN renal; 50.8% with CAKI-1 renal; 45.6% with A498 renal; -32.7% (active) in the test on CCRF-CEM leukemia. In the test with MOLT-4 leukemia, the growth is -28.2% (active).
In the case of `Clc1ccc2c(c1)c(-c1ccccc1)nc1nncn12`, the growth was 108% with HCT-15 colon; 104% in the test with HT29 colon; 98.3% with SNB-75 CNS; 109% with SNB-19 CNS; 105% in the test on U251 CNS; 111% in the test with PC-3 prostate. Moreover, the growth in the test with SK-MEL-5 melanoma is 105%; with UACC-62 melanoma, 113%; in the test with LOX IMVI melanoma, 102%; in the test on SK-MEL-28 melanoma, 121%; with EKVX NSCLC, 109%; in the test on SN12C renal it was 104%. In addition, the growth in the test with UO-31 renal is 90.8%; with TK-10 renal, 114%; with ACHN renal it was 117%; in the test on CAKI-1 renal, 105%; in the test with CCRF-CEM leukemia, 101%; in the test on MOLT-4 leukemia it was 96.7%.
Turning to `CN1C2CCC1CN(c1cnc(C(=O)Nc3cc(F)cc4cccnc34)cn1)C2`, the growth was 24.2% in the test with HCT-15 colon; 37.1% with HT29 colon; 92.5% in the test on SNB-75 CNS; 92.7% in the test with SNB-19 CNS; 64% with U251 CNS; 15.2% in the test on PC-3 prostate. The growth in the test with SK-MEL-5 melanoma is 79.5%; with UACC-62 melanoma, 94.9%; with LOX IMVI melanoma, 33.2%; in the test on SK-MEL-28 melanoma, 57.8%; in the test on SK-MEL-2 melanoma, 109%; in the test on UO-31 renal, 28.3%. In addition, the growth in the test on TK-10 renal was 77.2%; in the test with ACHN renal it was 24.4%; in the test on CAKI-1 renal, 46.6%; in the test with A498 renal, 74.9%; with CCRF-CEM leukemia it was 28.3%; in the test with MOLT-4 leukemia, 21.1%.

Source of the values: PubChem BioAssay (NCI).
